This is an account of results in article PMC7862700, “An all-to-all approach to the identification of sequence-specific readers for epigenetic DNA modifications on cytosine”.

Common to all, as to assay: DAPPL (digital affinity profiling via proximity ligation, sequencing); 10 mM Tris-HCl pH 7.5, 50 mM NaCl, 1 mM DTT, 4% glycerol, room temperature, 30 min; GST-TFs on glutathione beads, 16-mer random dsDNA library, 0.1% formaldehyde crosslink after washing; high values mean tight binding
Holding throughout (conditions): protein: recombinant; tags: N-terminal GST; dsDNA, one strand shown

One assay concerns the target T1, ERG (Homo sapiens, UniProt P11308 1-479).
T1 sequence: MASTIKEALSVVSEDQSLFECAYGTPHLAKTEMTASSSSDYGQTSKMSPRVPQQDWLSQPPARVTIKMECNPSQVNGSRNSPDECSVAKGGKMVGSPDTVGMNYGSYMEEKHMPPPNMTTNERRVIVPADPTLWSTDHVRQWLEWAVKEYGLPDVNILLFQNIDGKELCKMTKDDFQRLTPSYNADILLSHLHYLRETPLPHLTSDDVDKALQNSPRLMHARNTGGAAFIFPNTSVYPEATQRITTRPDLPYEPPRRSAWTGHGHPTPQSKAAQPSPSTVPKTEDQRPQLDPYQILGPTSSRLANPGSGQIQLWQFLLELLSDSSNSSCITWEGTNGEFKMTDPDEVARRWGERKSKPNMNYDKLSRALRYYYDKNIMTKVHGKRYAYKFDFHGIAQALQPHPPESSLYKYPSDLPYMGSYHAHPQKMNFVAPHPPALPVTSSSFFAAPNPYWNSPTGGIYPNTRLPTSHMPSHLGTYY
The method in brief: (§1)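 GST fusions of human transcription factors were expressed in yeast and captured with glutathione beads. Once given DNA barcodes and pooled alongside a tag-only sample, they were incubated for 30 min at room temperature with 200 nmole of a random double-stranded 16-mer DNA library in Tris/NaCl/DTT/glycerol buffer, then washed, crosslinked (0.1% formaldehyde), proximity-ligated, PCR-amplified and sequenced on an Illumina NextSeq500. The binding signal of each hexamer is its read frequency for a factor divided by its frequency for the tag-only sample.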

Another assay concerns the target ELF1 (Homo sapiens, UniProt P32519 1-619). The method in brief: as §1
The target of a further assay is T2, EHF (Homo sapiens, UniProt Q9NZC4 1-300).
T2 sequence: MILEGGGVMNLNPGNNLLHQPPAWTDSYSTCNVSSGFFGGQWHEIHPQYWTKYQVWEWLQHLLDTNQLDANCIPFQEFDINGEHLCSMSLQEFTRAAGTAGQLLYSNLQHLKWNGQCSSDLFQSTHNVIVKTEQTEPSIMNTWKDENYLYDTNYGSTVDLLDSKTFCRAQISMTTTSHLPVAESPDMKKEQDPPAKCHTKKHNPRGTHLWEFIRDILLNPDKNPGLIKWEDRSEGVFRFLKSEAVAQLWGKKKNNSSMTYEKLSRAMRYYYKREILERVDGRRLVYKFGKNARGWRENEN
The method in brief:
as §1

Another assay concerns the target ETV5 (Homo sapiens, UniProt P41161 1-510). The method in brief: as §1
For the next assay, the target named is T3, ELK4 (Homo sapiens, UniProt P28324-2 1-405).
T3 sequence: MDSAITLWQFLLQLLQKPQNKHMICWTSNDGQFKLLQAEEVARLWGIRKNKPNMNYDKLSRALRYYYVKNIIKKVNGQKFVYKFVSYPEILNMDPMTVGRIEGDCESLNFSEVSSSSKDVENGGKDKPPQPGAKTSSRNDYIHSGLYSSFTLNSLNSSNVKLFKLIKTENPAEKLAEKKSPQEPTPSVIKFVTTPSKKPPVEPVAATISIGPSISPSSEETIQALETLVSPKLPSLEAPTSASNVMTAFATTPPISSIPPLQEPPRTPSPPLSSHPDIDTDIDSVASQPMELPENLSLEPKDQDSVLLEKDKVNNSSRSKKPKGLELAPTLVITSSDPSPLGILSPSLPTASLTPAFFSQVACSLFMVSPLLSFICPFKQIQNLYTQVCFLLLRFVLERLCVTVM
The method in brief: as §1

For the next assay, the target named is T4, ETV2 (Homo sapiens, UniProt O00321 1-342).
T4 sequence: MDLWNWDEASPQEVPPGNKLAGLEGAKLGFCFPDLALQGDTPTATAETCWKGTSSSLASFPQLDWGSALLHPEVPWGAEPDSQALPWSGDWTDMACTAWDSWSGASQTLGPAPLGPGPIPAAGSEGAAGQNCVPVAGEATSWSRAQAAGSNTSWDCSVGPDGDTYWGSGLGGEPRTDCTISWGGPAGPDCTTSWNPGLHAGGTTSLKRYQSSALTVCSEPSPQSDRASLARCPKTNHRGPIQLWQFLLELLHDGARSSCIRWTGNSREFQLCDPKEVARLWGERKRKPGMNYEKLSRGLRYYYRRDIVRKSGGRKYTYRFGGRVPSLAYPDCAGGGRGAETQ
The method in brief:
as §1

Another assay deals with T5, ELF3 (Homo sapiens, UniProt P78545 1-371).
T5 sequence: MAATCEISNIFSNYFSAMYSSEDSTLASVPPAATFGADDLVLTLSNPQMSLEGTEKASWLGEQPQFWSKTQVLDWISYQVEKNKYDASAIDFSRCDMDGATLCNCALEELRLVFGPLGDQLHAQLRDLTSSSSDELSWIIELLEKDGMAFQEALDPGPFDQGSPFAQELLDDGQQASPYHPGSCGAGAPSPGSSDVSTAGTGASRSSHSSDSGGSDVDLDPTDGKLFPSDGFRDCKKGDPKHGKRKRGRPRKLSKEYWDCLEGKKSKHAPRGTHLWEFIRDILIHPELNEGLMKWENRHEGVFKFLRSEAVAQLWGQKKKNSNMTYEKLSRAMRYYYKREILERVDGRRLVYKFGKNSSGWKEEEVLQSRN
In short, it runs like this:
as §1

A further assay deals with T6, ERF (Homo sapiens, UniProt P50548 1-548).
T6 sequence: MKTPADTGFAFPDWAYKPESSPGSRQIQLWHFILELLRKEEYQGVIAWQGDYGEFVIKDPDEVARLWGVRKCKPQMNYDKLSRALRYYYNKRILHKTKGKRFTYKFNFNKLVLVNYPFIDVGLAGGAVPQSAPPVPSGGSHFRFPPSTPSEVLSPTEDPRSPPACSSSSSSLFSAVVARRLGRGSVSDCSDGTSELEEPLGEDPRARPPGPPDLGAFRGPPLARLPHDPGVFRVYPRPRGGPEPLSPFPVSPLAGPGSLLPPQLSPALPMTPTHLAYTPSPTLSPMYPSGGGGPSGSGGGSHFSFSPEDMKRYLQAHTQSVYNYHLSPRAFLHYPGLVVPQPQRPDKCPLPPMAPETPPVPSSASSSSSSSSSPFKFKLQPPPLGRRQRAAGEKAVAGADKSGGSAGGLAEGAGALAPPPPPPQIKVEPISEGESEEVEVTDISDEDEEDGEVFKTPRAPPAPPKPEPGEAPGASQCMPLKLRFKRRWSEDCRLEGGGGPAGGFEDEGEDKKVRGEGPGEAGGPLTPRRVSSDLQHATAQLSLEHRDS
The method in brief: as §1

The next assay has as its target T7, ETV3L (Homo sapiens, UniProt Q6ZN32 1-361).
T7 sequence: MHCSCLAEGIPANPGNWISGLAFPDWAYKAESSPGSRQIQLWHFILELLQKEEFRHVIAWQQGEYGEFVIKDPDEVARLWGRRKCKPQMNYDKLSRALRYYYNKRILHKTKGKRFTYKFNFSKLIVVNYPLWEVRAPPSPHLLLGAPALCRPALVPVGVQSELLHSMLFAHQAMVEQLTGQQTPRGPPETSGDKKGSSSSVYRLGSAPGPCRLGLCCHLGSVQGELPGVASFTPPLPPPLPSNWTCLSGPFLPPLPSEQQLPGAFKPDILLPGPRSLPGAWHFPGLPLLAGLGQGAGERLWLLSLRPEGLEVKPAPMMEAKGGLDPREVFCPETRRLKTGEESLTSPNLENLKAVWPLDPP
In short, it runs like this:
as §1

The next assay concerns the target T8, ETS2 (Homo sapiens, UniProt P15036 1-469).
T8 sequence: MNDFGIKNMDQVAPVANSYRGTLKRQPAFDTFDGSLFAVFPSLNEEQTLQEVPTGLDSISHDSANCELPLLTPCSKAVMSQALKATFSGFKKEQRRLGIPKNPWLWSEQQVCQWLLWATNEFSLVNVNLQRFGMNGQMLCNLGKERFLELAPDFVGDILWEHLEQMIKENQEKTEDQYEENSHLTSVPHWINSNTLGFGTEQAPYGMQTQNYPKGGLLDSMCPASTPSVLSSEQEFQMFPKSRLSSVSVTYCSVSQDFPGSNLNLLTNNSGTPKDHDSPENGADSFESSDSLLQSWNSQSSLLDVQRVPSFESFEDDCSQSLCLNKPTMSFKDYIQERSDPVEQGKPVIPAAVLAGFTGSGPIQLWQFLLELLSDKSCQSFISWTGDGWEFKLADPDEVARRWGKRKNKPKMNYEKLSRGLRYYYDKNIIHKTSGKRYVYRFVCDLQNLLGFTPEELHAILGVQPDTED
The method in brief:
as §1

For the next assay, the target named is T9, ETV7 (Homo sapiens, UniProt Q9Y603 1-341).
T9 sequence: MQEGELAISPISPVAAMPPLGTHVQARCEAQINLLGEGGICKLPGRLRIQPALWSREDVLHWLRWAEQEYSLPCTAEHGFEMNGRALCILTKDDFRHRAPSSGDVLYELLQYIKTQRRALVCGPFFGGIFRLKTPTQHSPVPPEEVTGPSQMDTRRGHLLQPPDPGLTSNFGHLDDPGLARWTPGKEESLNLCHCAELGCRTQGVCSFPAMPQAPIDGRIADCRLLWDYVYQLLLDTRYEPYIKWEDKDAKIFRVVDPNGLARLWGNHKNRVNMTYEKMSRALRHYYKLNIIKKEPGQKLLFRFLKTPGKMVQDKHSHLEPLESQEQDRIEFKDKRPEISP
The method in brief:
as §1

The next assay deals with T10, ETV3 (Homo sapiens, UniProt P41162-2 1-143).
T10 sequence: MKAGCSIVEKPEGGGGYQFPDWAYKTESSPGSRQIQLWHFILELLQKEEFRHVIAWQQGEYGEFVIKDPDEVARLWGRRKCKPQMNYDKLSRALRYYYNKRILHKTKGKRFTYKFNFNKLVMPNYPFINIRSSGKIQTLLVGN
In short, it runs like this:
as §1

A further assay deals with ETV6 (Homo sapiens, UniProt P41212 1-452). In short, it runs like this: as §1
Sequence of ETV6 (P41212 whole entry): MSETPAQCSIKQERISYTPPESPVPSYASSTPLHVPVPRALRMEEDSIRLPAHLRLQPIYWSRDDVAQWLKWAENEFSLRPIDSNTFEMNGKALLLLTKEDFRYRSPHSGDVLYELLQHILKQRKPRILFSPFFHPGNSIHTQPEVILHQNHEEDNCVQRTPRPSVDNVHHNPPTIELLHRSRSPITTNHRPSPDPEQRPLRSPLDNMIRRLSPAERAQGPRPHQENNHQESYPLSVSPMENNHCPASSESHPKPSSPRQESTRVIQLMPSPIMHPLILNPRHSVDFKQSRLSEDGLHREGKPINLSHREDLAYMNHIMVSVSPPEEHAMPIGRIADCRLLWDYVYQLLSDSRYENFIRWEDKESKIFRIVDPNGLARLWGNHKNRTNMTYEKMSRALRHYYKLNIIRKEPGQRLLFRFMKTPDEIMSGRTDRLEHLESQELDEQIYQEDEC

Sequence of ELF1 (P32519 whole entry): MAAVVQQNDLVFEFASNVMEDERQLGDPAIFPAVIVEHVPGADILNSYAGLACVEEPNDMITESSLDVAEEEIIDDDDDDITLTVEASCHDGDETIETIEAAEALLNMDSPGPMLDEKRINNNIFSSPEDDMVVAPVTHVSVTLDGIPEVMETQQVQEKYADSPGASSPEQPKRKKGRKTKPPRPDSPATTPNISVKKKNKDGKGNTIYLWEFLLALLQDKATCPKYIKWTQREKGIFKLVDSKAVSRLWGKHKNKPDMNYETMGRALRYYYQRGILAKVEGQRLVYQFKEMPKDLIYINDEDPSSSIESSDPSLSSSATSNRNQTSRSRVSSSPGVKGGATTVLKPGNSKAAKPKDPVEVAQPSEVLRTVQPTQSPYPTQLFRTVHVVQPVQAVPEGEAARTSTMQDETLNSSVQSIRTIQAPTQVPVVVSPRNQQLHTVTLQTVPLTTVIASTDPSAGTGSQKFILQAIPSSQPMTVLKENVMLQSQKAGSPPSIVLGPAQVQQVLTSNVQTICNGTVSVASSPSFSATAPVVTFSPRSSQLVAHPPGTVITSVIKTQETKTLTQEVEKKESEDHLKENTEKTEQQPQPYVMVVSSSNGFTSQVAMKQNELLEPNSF
Sequence of ETV5 (P41161 whole entry): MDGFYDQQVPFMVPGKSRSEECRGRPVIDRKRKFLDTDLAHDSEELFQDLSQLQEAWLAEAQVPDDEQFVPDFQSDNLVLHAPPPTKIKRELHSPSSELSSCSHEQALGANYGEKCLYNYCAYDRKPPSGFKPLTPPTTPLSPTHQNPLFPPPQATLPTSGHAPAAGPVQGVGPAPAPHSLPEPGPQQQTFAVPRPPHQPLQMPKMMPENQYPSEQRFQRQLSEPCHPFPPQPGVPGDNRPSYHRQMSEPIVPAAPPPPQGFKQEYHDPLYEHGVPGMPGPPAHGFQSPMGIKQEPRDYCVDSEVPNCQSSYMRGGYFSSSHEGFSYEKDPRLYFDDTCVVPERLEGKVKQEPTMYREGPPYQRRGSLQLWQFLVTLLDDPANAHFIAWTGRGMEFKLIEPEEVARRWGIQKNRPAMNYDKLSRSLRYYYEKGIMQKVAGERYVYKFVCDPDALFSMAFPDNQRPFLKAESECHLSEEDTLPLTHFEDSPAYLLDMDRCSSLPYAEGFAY

On to TCAAGC, for which the binding signal with ERG was 1.01 fold enrichment (6-mer frequency, TF over GST control); in the assay with ELF1, 1 fold enrichment (6-mer frequency, TF over GST control); with EHF, 1.01 fold enrichment (6-mer frequency, TF over GST control); with ETV5, 1.02 fold enrichment (6-mer frequency, TF over GST control); with ELK4, 1.01 fold enrichment (6-mer frequency, TF over GST control); in the assay with ETV2 it was 1.09 fold enrichment (6-mer frequency, TF over GST control). In addition, the binding signal with ELF3 is 1.04 fold enrichment (6-mer frequency, TF over GST control); in the assay with ERF, 1.06 fold enrichment (6-mer frequency, TF over GST control); in the assay with ETV3L it was 1.08 fold enrichment (6-mer frequency, TF over GST control); with ETS2, 1 fold enrichment (6-mer frequency, TF over GST control); in the assay with ETV7 it was 1.04 fold enrichment (6-mer frequency, TF over GST control); with ETV3, 1.08 fold enrichment (6-mer frequency, TF over GST control). Also, the binding signal in the assay with ETV6 was 1.03 fold enrichment (6-mer frequency, TF over GST control).
